{"source": "PubChem BioAssay AID504339", "about": "(National Center for Advancing Translational Sciences (NCATS), 2011)", "note": "Screen size: about 390,000 compounds; about 17,000 (4.4%) were called active. Roughly 8% stayed inconclusive and do not appear here. Shown is part of a subset that was picked to be rich in actives. Entries that show only a call come without a potency. Unmarked numbers belong to inactive results. Calls follow the shape of the dose curve; as a rule, active = well fitted inhibition curve with a large enough effect; inconclusive = small, poorly fitted or top-dose-only effect; inactive = no such curve, though single readings can be large or run the other way. Potency is read from the fitted curve at half-maximal effect.", "data": [{"target": "Lysine-specific demethylase 4A (Homo sapiens) (UniProt O75164)", "sequence (O75164 whole entry, looked up, the tested form may be a part)": "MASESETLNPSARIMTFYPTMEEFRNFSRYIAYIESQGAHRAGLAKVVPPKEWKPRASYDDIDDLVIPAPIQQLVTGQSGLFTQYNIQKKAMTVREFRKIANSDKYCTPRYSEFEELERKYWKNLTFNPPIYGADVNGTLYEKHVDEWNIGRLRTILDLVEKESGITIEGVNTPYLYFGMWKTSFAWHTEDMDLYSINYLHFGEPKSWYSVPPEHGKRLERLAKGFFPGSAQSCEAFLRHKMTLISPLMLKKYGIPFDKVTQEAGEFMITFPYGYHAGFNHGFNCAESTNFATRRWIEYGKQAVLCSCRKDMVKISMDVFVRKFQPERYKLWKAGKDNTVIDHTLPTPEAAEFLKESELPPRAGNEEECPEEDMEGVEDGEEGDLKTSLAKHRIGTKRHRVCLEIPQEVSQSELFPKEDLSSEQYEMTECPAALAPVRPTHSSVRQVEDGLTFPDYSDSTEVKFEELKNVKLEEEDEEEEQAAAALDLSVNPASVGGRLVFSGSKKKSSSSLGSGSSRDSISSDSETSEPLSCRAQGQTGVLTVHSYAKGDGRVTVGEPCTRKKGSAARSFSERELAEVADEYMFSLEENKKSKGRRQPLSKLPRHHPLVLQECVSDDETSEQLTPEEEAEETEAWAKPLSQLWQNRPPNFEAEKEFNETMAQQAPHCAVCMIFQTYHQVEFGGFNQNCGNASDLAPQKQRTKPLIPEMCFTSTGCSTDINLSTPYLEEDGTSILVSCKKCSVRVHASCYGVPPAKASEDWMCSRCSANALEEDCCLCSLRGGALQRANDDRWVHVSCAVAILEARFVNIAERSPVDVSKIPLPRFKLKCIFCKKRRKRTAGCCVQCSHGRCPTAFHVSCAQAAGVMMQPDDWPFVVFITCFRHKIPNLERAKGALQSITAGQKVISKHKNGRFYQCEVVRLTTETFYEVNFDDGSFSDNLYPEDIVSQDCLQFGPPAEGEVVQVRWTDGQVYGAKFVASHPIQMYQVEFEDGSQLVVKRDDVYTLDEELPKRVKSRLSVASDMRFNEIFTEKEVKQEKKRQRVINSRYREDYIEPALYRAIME", "assay": "qHTS Assay for Inhibitors of JMJD2A-Tudor Domain; also: nearly all actives have a fitted effect of over 50% in size", "settings": "AlphaScreen JMJD2A-Tudor / H3K4me3 peptide binding; series mostly up to 114 µM", "values": [{"smiles": "COc1ccccc1-c1noc(CSc2nnc(-c3ccccc3)n2-c2ccc(C)c(C)c2)n1", "Potency": "inactive"}, {"smiles": "CCOC(=O)c1sc(NC(=O)CSc2nc(C)cc(C(F)(F)F)n2)c(C#N)c1C", "Potency": "50.1 µM (active)"}, {"smiles": "CCN(CCCNC(=O)c1cc2c(=O)n(CC)c3ccccc3c2s1)Cc1ccccc1", "Potency": "inactive"}, {"smiles": "CCN(CC)c1ccc(NC(=O)CN2C(=O)c3cccnc3Oc3ccc(Cl)cc32)c(C)c1", "Potency": "inactive"}, {"smiles": "CCCc1cc(-c2n[nH]c(=S)n2CC)c2ccccc2n1", "Potency": "79.4 µM (active)"}, {"smiles": "CCCCOc1ccc(NC(=O)c2cc3c(n(-c4ccc(Cl)cc4)c2=O)CCCC3=O)cc1", "Potency": "inactive"}, {"smiles": "COc1ccc(OC)c(CN2CCN(C(=O)CNC(=O)c3cc(C)cc(C)c3)CC2)c1", "Potency": "inactive"}, {"smiles": "Cc1ccc(NC(=O)COC(=O)CCc2nc3ccccc3n2-c2ccccc2)c(C)c1", "Potency": "inactive"}, {"smiles": "CCOC(=O)C1Sc2[nH]c(=O)sc2C(c2ccc(Cl)cc2)C1C(=O)OCC", "note": "(stereo not drawn)", "Potency": "50.1 µM (active)"}, {"smiles": "CCc1ccccc1N1C(=O)C2C3CC(=O)C(c4ccccc43)C2C1=O", "note": "(stereo not drawn)", "Potency": "inactive"}, {"smiles": "CCC(CC)C(=O)N1CCN(c2cccc(C)c2C)CC1", "Potency": "inactive"}, {"smiles": "O=c1c2cccnc2n(Cc2cccc(F)c2)c(=O)n1Cc1ccccc1Cl", "Potency": "inactive"}, {"smiles": "COc1cccc(C(=O)NCC(=O)OCc2cc(=O)n3ccsc3n2)c1", "Potency": "inactive"}, {"smiles": "COc1ccc(CNC(=O)c2cc3c(s2)-c2ccccc2OC3)cc1", "Potency": "inactive"}, {"smiles": "CCc1ccc(OCC(=O)N(Cc2ccccc2)C2CCS(=O)(=O)C2)cc1", "note": "(stereo not drawn)", "Potency": "inactive"}, {"smiles": "Cc1cccc(NC(=O)c2nnn(CC(=O)Nc3ccc(C(C)C)cc3)c2N)c1C", "Potency": "inactive"}, {"smiles": "Cc1cccc(NC(=O)Cn2nc(-c3ccc(Cl)cc3)c3ccccc3c2=O)c1", "Potency": "inactive"}, {"smiles": "COc1ccc(NC(=O)CCc2nnc3n(CC(C)C)c(=O)c4ccccc4n23)cc1OC", "Potency": "inactive"}, {"smiles": "CC(C)n1c(-c2cccs2)nc2ccccc21", "Potency": "inactive"}, {"smiles": "CCOc1c(CNCc2ccc(C(=O)O)cc2)cccc1OC", "Potency": "inactive"}, {"smiles": "O=[N+]([O-])c1cccc(S(=O)(=O)NCc2ccccn2)c1", "Potency": "inactive"}, {"smiles": "CCCn1c(C)cc(-c2csc(NC(=O)CCc3nc4ccccc4c(=O)[nH]3)n2)c1C", "Potency": "inactive"}, {"smiles": "Fc1ccc(/C=N/n2c(COc3ccccc3)n[nH]c2=S)cc1", "Potency": "56.2 µM (active)"}, {"smiles": "Fc1ccc(-n2ncc3c(Nc4ccc(Oc5ccccc5)cc4)ncnc32)cc1", "Potency": "inactive"}, {"smiles": "Oc1ccc2nc(Cc3ccccc3)[nH]c2c1", "Potency": "inactive"}, {"smiles": "COC1=CC(=O)OC(c2ccc(OC)cc2)C1", "note": "(stereo not drawn)", "Potency": "inactive"}, {"smiles": "Cc1ccc2c(c1)N(C(=O)Nc1ccc(Br)cc1F)CCO2", "Potency": "inactive"}, {"smiles": "COc1ccc(CNC(=O)c2ccc3c(O)c(S(=O)(=O)c4ccccc4)c(=O)[nH]c3c2)cc1", "Potency": "inactive"}, {"smiles": "O=S(=O)(c1ccccc1)N1CCc2ccccc21", "Potency": "inactive"}, {"smiles": "COC(=O)C1=C(C)N(c2ccc(C)cc2)/C(=C/c2ccc(O)cc2)C1=O", "Potency": "inactive"}, {"smiles": "Cc1ccc(-n2c(SCC(=O)Nc3cccc(F)c3)nc3c(oc4ccccc43)c2=O)cc1C", "Potency": "inactive"}, {"smiles": "Brc1nc2ncnc(NCc3ccco3)c2[nH]1", "activity change, negative = inhibition": "-4.62% [at 57.1 µM]"}, {"smiles": "COC(=O)c1sccc1S(=O)(=O)N(CC(=O)Nc1ccc(C)c(F)c1)c1ccc(C)c(C)c1", "Potency": "inactive"}, {"smiles": "OCCNCc1cccc(OCc2ccccc2Cl)c1", "Potency": "inactive"}, {"smiles": "O=C(NC(=O)c1ccccc1)Nc1ccccc1O", "Potency": "inactive"}, {"smiles": "COc1ccc(-n2cnc3cc(C(=O)NC4CCCC4)ccc32)cc1", "Potency": "inactive"}, {"smiles": "CSCc1nnc(NC(=O)c2ccc(S(=O)(=O)N3CCCCC3C)cc2)o1", "note": "(stereo not drawn)", "Potency": "50.1 µM (active)"}, {"smiles": "CCOc1cc(-c2nnc(SCC(=O)NC3CCCC3)nc2-c2ccc(OC)c(OCC)c2)ccc1OC", "Potency": "inactive"}, {"smiles": "COc1ccc(C(=O)CSc2n[nH]c(N)n2)cc1", "Potency": "56.2 µM (active)"}, {"smiles": "O=C(OCN1C(=O)c2ccccc2C1=O)/C(=C\\c1ccco1)NC(=O)c1ccccc1", "Potency": "inactive"}, {"smiles": "Cc1nn(CC(=O)N2CCN(c3cccc(C(F)(F)F)c3)CC2)c(=O)c2cc3sccc3n12", "Potency": "inactive"}, {"smiles": "NC(=O)[C@H]1CC2(CC(c3cccc(NC(=O)[C@H]4CCC(=O)N4)c3)=NO2)CN1C(=O)c1ccccc1C(=O)c1ccccc1", "note": "(stereo partly drawn)", "Potency": "89.1 µM (active)"}, {"smiles": "COCCNC(=O)c1cc(-c2cccc(Cl)c2)on1", "Potency": "inactive"}, {"smiles": "COc1ccc(-c2nc3c(c(SCC(=O)Nc4ccc(C(=O)O)cc4)n2)Cc2ccccc2O3)cc1", "Potency": "35.5 µM (active)"}, {"smiles": "CN1/C(=C\\C=C2\\N=C(c3ccc(F)cc3)OC2=O)C(C)(C)c2ccccc21", "Potency": "56.2 µM (active)"}, {"smiles": "O=C(CN1CCN(c2ccc(F)cc2)CC1)Nc1cccc(C(F)(F)F)c1", "Potency": "inactive"}, {"smiles": "CCOc1cccc(C(=O)Nc2nnc(S(=O)(=O)N(C)c3ccc(C)cc3)s2)c1", "Potency": "inactive"}, {"smiles": "OCCn1c(-c2ccccc2)csc1=Nc1ccccc1", "Potency": "56.2 µM (active)"}, {"smiles": "CCCCOc1ccc(CN2C(=O)C(=O)c3cc(Br)cc(C)c32)cc1OC", "Potency": "14.1 µM (active)"}, {"smiles": "COc1cc(/C=C/C(=O)OCC(=O)NC(=O)NCc2ccccc2)ccc1OCC#N", "Potency": "inactive"}, {"smiles": "Cn1nnnc1SCCCNCc1ccc(Cl)cc1", "Potency": "inactive"}, {"smiles": "O=C(O)C1CC=CC2CCN(C3CCCCC3)C(=O)C21", "note": "(stereo not drawn)", "Potency": "inactive"}, {"smiles": "C=CCN(C(=O)c1cc(C)cc(C)c1)C1(C(=O)Nc2ccccc2)CCN(C(C)C)CC1", "Potency": "inactive"}, {"smiles": "COc1ccc(N2CCN(c3cc(C)nc4nncn34)CC2)cc1", "Potency": "inactive"}, {"smiles": "O=c1/c(=C/c2ccc(CNS(=O)(=O)c3ccccc3)o2)sc2n1CCN=2", "Potency": "inactive"}, {"smiles": "CCOC(=O)C1Nc2ccc(C(F)(F)F)cc2C2C=CCC12", "note": "(stereo not drawn)", "Potency": "50.1 µM (active)"}, {"smiles": "Cc1cccc(NC(=O)CSc2nc3c(oc4ccccc43)c(=O)n2-c2ccc(F)cc2)c1", "Potency": "inactive"}, {"smiles": "COc1ccc(NC(=O)CN2CCCN(Cc3ccccc3)S2(=O)=O)cc1", "Potency": "inactive"}, {"smiles": "CS(=O)(=O)C1=NN2C(=N)/C(=C\\c3ccc(OCCOc4ccccc4)cc3)C(=O)N=C2S1", "Potency": "56.2 µM (active)"}, {"smiles": "Cc1cc(/C=C2/NC(=O)NC2=O)c(C)n1-c1cccnc1", "Potency": "inactive"}, {"smiles": "C#CCOCCOCCOCCNc1nc(N2CCOCC2)nc(N2CCN(C(=O)[C@H](Cc3ccc(O)cc3)n3cc(CCO)nn3)CC2)n1", "Potency": "inactive"}, {"smiles": "COc1ccccc1NC(=O)c1sc2nc(C)c(C(=O)Nc3ccc(Cl)cc3)c(-c3ccc(Br)cc3)c2c1N", "Potency": "inactive"}, {"smiles": "CC1(C)C2CCC1(C)C(OC(=O)c1ccc(O)cc1)C2", "note": "(stereo not drawn)", "Potency": "inactive"}, {"smiles": "COc1ccc(NC(=O)C2CCN(c3ccc(Sc4ccc(C)cc4)nn3)CC2)c(OC)c1", "Potency": "inactive"}, {"smiles": "COc1ccc(N2CC(NS(=O)(=O)c3ccc4ccccc4c3)CC2=O)cc1", "note": "(stereo not drawn)", "Potency": "inactive"}, {"smiles": "N#CN1CCC(NS(=O)(=O)c2cccc(F)c2)C1", "note": "(stereo not drawn)", "Potency": "inactive"}, {"smiles": "CC(C)c1ccc(C2CC(=O)N3CN(C4CCCCC4)CSC3=C2C#N)cc1", "note": "(stereo not drawn)", "Potency": "25.1 µM (active)"}, {"smiles": "CCCCNC(=O)c1ccc2c(c1)NC(=O)C(C(C)C)N2", "note": "(stereo not drawn)", "Potency": "inactive"}, {"smiles": "Cc1oc2c(c1C(=O)N1CCOCC1)C(=O)c1ccccc1C2=O", "Potency": "inactive"}, {"smiles": "Cc1ccccc1OCc1nc2c3cnn(-c4ccccc4F)c3ncn2n1", "Potency": "inactive"}, {"smiles": "Cc1cccc(-n2cnc(C(=O)Nc3cccnc3)c2)n1", "Potency": "inactive"}, {"smiles": "COc1cccc(CNC(=O)C2CCN(S(=O)(=O)c3ccc4c(ccn4C)c3)CC2)c1", "Potency": "inactive"}, {"smiles": "O=C(CNC(=O)c1ccc(Cl)cc1Cl)OC(C(=O)Nc1cc(C(F)(F)F)ccc1Cl)c1ccccc1", "note": "(stereo not drawn)", "Potency": "inactive"}, {"smiles": "CCn1c2ccccc2c2nnc(SCC(=O)O)nc21", "Potency": "inactive"}, {"smiles": "C/C(CC(=O)NC(C)c1ccccc1)=N\\NC(N)=S", "note": "(stereo not drawn)", "Potency": "31.6 µM (active)"}, {"smiles": "CCc1ccc(NC(=O)CN2C(=O)C(c3ccccc3)=NC23CCCCCC3)cc1", "Potency": "inactive"}, {"smiles": "Cc1ccc(C)c(S(=O)(=O)N2CC(=O)Nc3ccccc32)c1", "Potency": "79.4 µM (active)"}, {"smiles": "COc1ccc(OC)c(NC(=O)CSC2=Nc3ccccc3C3=NC(CC(=O)NCCc4ccccc4)C(=O)N23)c1", "note": "(stereo not drawn)", "Potency": "inactive"}, {"smiles": "CCOc1ccc(/C=C2\\SC(=S)N(NC(=O)c3ccncc3)C2=O)cc1OC", "Potency": "inactive"}, {"smiles": "C=CCn1c(-c2ccc3[nH]c(C)c(C)c3c2)n[nH]c1=S", "Potency": "50.1 µM (active)"}, {"smiles": "Cc1ccc(Cl)cc1N1CCN(S(=O)(=O)c2cc3[nH]c(=O)c(=O)[nH]c3cc2C)CC1", "Potency": "inactive"}, {"smiles": "O=C(NC(=S)Nc1cc(C(F)(F)F)ccc1N1CCOCC1)c1ccc(-c2cccc(Cl)c2)o1", "Potency": "inactive"}, {"smiles": "CC(C)(C)c1ccc(NC(=O)COC(=O)CCc2nc3ccccc3c(=O)[nH]2)cc1", "Potency": "inactive"}, {"smiles": "COC(=O)CN1C(=O)CSc2ccc(S(=O)(=O)Nc3cc(C)ccc3C)cc21", "Potency": "inactive"}, {"smiles": "COc1ccc(-c2nc(C)c(CCNC(=O)c3ccc(C(F)(F)F)cc3)s2)cc1OC", "Potency": "inactive"}, {"smiles": "COc1ccc(OCC(=O)Nc2cccc(C(=O)OCc3cc(=O)n4nc(C)sc4n3)c2)cc1", "Potency": "inactive"}, {"smiles": "Cc1cc2c(s1)c1cnn(Cc3c(F)cccc3Cl)c(=O)c1n2C", "Potency": "inactive"}, {"smiles": "Cc1ccc(OCCSc2nc(C)c(Cc3ccccc3)c(=O)[nH]2)cc1", "Potency": "inactive"}, {"smiles": "COc1ccc(-c2cc(=O)oc3cc(OC(C)C(=O)Nc4ccc(CN5CCOCC5)cc4)ccc23)cc1", "note": "(stereo not drawn)", "Potency": "inactive"}, {"smiles": "COc1ccccc1CCNC(=O)c1cccn1-c1nnc(N2CCCCC2)s1", "Potency": "inactive"}, {"smiles": "CN(C)Cc1cn(-c2ccccc2)nc1-c1ccccc1", "Potency": "inactive"}, {"smiles": "CCCCN1CC(c2nc3ccccc3n2CCCCOc2ccc(C)cc2C)CC1=O", "note": "(stereo not drawn)", "Potency": "inactive"}, {"smiles": "CN(C)c1ccc(C(CNS(=O)(=O)c2cc(F)ccc2F)N2CCOCC2)cc1", "note": "(stereo not drawn)", "Potency": "inactive"}, {"smiles": "CC(OC(=O)c1cc2ccccc2o1)C(=O)Nc1ccc(N2CCOCC2)cc1", "note": "(stereo not drawn)", "Potency": "inactive"}, {"smiles": "COc1cccc2c(O)cc(=O)n(C)c12", "Potency": "inactive"}, {"smiles": "COC(=O)c1scc(-c2ccccc2)c1S(=O)(=O)Nc1ccccc1", "Potency": "inactive"}, {"smiles": "O=C(NCc1ccccc1)c1ccc2c(c1)nc1n2CCCCC1", "Potency": "inactive"}, {"smiles": "Cc1ccc(/C=N/NC(=O)C2=NNC(c3ccccc3)(c3ccccc3)C2)c(O)c1", "Potency": "inactive"}]}]}
